The first test addresses Torsin-1A (Homo sapiens) (UniProt O14656). The experiment in a line: small-molecule binders of mutant TOR1A in lysate, primary screen, cell lysate, small-molecule microarray, COS7 lysate, 635/667 nm fluorescence (AID 1150).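 Note: score pools 667 nm emission and signal to noise measuring lysate protein binding.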 The conditions noted are these: COS7 hTOR1A mutant lysate, 635 nm fluorescence, higher = more signal.
Chain of Torsin-1A (Homo sapiens) (O14656 whole entry, looked up): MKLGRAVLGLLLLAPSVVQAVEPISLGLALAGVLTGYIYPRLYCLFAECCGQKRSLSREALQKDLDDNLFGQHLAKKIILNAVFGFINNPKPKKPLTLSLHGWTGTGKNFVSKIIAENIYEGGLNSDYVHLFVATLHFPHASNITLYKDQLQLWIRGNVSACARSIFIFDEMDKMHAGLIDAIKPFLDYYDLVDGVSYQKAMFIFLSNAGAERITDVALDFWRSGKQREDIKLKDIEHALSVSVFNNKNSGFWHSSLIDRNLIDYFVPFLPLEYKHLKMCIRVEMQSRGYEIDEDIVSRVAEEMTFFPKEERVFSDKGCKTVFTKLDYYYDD
`O=C(O)[C@H](Cc1ccccc1)n1cc(-c2ccccc2)nn1` displayed a composite z-score of 0.804. `C=CC[C@]1(C(=O)NCc2ccccc2)N=C(c2ccc(OCCCO)cc2)O[C@H]1c1ccccc1CN=[N+]=[N-]` displayed a composite z-score of 0.631. The same measure, in the same setting: in the case of `CN1C(=O)C2C=CC(C(O)c3ccc(F)cc3)N(N(c3ccccc3)c3ccccc3)C2C1=O` (stereo not drawn) it was 0.361; in that of `C=CCC(OC(C)=O)[C@@H]1[C@@H](N(Cc2ccc(-c3cccc(C(F)(F)F)c3)o2)C(=O)Cc2ccc(OC)cc2)c2cc(OCCCO)ccc2N1C(=O)c1ccc2ccccc2c1` (stereo partly drawn), 0.168. Compound `CN(C)CCCCCCNC(=O)[C@@H]1C[C@@H]2C(=O)N[C@@H](CCCC[N+](C)(C)C)C(=O)N2[C@@H]1c1ccc(O)cc1` showed a composite z-score of 0.771. The same measure, in the same setting: with `CC(C)CNC(=O)[C@@]1(Cc2ccccc2I)c2ccccc2C(=O)N(Cc2ccccc2C(F)(F)F)[C@H]1c1ccc(CO)cc1` the figure was -0.185; with `C=CC[C@]1(C(N)=O)N=C(c2ccc(OCCCO)cc2)O[C@H]1c1ccccc1`, 2.33; with `COCCCNC(=O)[C@@]1(Sc2ccc(C)cc2)CC(=O)N(Cc2ccccc2Cl)[C@@H]1c1ccc(CO)cc1`, 0.582. For `CCCC=C(CCC)[C@@H](NC(=O)OCC(C)C)c1ccccc1`, the composite z-score is -0.0475. Take `OCC1C=C(/C=C/c2ccccc2)CN1Cc1ccccc1Br` (stereo not drawn): the composite z-score amounted to 0.818. `CN1C(=O)C2C=CC(C(O)C=Cc3ccc([N+](=O)[O-])cc3)N(Nc3ccccc3)C2C1=O` (stereo not drawn) displayed a composite z-score of -0.0071. The compound `COC(=O)[C@@]1(Cc2ccccc2)[C@H]2c3cc(C(=O)N4CCCC4)n(Cc4ccc(O)c(OC)c4)c3C[C@H]2CN1C(=O)c1ccccc1` yielded a composite z-score of 0.0381. In turn, `CN(C)CCCCCCNC(=O)[C@@H]1C[C@@H]2C(=O)N3CCC[C@H]3C(=O)N2[C@@H]1c1ccc(O)cc1` showed a composite z-score of 1.46. For the compound `C[N+](C)(C)CCCC[C@@H]1NC(=O)[C@H]2C[C@@H](C(=O)NCCCCCCNC(=O)CS)[C@@H](c3ccc(O)cc3)N2C1=O`, the composite z-score was 1.3.

`COC(=O)C(CC#Cc1ccc2c(c1)[C@]1(C(=O)N2)[C@H](c2ccccc2OCCO)N2[C@H](c3ccccc3)[C@H](c3ccccc3)OC(=O)[C@H]2[C@@H]1C(=O)O)C(=O)OC` displayed a composite z-score of 1.14. In turn, `NCCCCCNC(=O)[C@H]1C[C@H]2C(=O)N3CCC[C@H]3C(=O)N2[C@H]1c1ccc(O)cc1` showed a composite z-score of 1.09.

Turning to `C=CCC(OC(C)=O)[C@@H]1[C@@H](N(Cc2ccc(-c3ccccc3)cc2)C(=O)Cc2ccc(F)cc2)c2cc(OCCCO)ccc2N1C(=O)c1ccc2ccccc2c1` (stereo partly drawn), the composite z-score was -0.0056. On to `CCOc1ccc(N2C(=O)CSC2c2cccc([N+](=O)[O-])c2)cc1` (stereo not drawn), for which the composite z-score was 0.731. `C=C(CCCC)/C(=C/C[C@H](OC(C)=O)c1ccccc1OCCO)c1cnc2ccccc2c1` gave a composite z-score of 0.878. `C=CC[C@]1(C(N)=O)COC(c2ccc(OCCCO)cc2)=N1` returned a composite z-score of 1.18. In turn, `COCCOC(=O)N1C(=O)[C@@]2(c3cc(C#CC4=CCCCC4)ccc31)[C@H](C(N)=O)[C@H]1C(=O)O[C@H](c3ccccc3)[C@H](c3ccccc3)N1[C@@H]2c1ccc(O)cc1` had a composite z-score of 0.931.

Consider `O=C1O[C@@H](c2ccccc2)[C@@H](c2ccccc2)N2[C@@H](c3ccc(OCCO)cc3)[C@]3(C(=O)Nc4ccc(C#CC5=CCCCC5)cc43)[C@@H](C(=O)N3CCCCCCC3)[C@H]12`, for which the composite z-score amounted to 2.02. In turn, `COc1ccc([Si](C)(C)[C@@H]2[C@@H](CCn3cc([C@H](O)c4ccccc4)nn3)O[C@]3(C(=O)N(Cc4cccc(N5CCC5=O)c4)c4ccccc43)[C@H]2C)cc1` came in with a composite z-score of 0.0953.

The subject of a further test is Sonic hedgehog protein (Shh). The experiment in a line: small-molecule binders of Shh protein, primary screen, biochemical, small-molecule microarray, 635/667 nm fluorescence (AID 1151).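 Note: Shh protein binding to compounds spotted on small-molecule microarray slides; score combines spot fluorescence intensity with signal-to-noise across triplicate slides.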 The conditions noted are these: small-molecule microarray binding, 635 nm fluorescence; higher = more signal.
For the compound `COc1ccc([Si](C)(C)[C@@H]2[C@@H](CCO)O[C@]3(C(=O)N(Cc4cccc(N5CCOC5=O)c4)c4ccccc43)[C@H]2C)cc1`, the composite z-score stood at 0.529. `COCCOC(=O)N1C(=O)[C@@]2(c3ccccc31)[C@H](C(N)=O)[C@H]1C(=O)O[C@H](c3ccccc3)[C@H](c3ccccc3)N1[C@@H]2c1ccc(O)cc1` displayed a composite z-score of 0.105.

Compound `O=C1C[C@@](C(=O)NCc2ccccc2)(c2ccc([N+](=O)[O-])cc2)[C@@H](c2ccc(CO)cc2)N1CC12CC3CC(CC(C3)C1)C2` registered a composite z-score of 1.99. As for `COCC(=C=CC[C@H](O)c1cccc(OCCO)c1)CCO`, the composite z-score came out at 1.81.

Compound `COCCCNC(=O)[C@@]1(Cc2ccccc2CN=[N+]=[N-])N=C(c2ccc(OCCCO)cc2)O[C@H]1c1ccccc1CN=[N+]=[N-]` showed a composite z-score of -0.933.

With `COC(=O)[C@]1(Cc2ccccc2)N=C(c2ccc(OCCCO)cc2)O[C@@H]1c1ccccc1N=[N+]=[N-]`, the composite z-score is 0.354. `COC(=O)[C@@]1(Cc2ccc(F)cc2)[C@H]2c3cc(C(=O)N(C)C)n(Cc4ccc(C)o4)c3C[C@H]2CN1C(=O)c1ccccc1` registered a composite z-score of -0.81. The compound `CC(C)=CCCC(C)=CC(O)C1C=CC2C(=O)N(c3ccccc3)C(=O)C2N1Nc1ccc(C(C)C)cc1` (stereo not drawn) yielded a composite z-score of -0.309. The same measure, in the same setting: with `COc1ccccc1CN1C(=O)c2ccccc2[C@@H](C(=O)NCc2ccccc2)[C@@H]1c1ccc(CO)cc1` the figure was 0.496; with `CC#CC(=O)Oc1ccc(Br)cc1C=CC(=O)OCC`, 0.247; with `O=C(NC1CC1)[C@@H]1c2ccccc2C(=O)N(C2Cc3ccccc3C2)[C@H]1c1ccc(CO)cc1`, 1.05. Take `COCCCNC(=O)[C@@H]1c2ccccc2C(=O)N(Cc2ccccc2OC)[C@H]1c1ccc(CO)cc1`: the composite z-score was 2.03. `O=C(O)[C@H](Cc1ccccc1)n1cc(-c2ccccc2)nn1` yielded a composite z-score of 0.172. Compound `C=CC[C@]1(C(=O)NCc2ccccc2)N=C(c2ccc(OCCCO)cc2)O[C@H]1c1ccccc1CN=[N+]=[N-]` had a composite z-score of -0.251. On the same count and under the same terms, in the case of `CN1C(=O)C2C=CC(C(O)c3ccc(F)cc3)N(N(c3ccccc3)c3ccccc3)C2C1=O` (stereo not drawn) it was -0.647; in that of `C=CCC(OC(C)=O)[C@@H]1[C@@H](N(Cc2ccc(-c3cccc(C(F)(F)F)c3)o2)C(=O)Cc2ccc(OC)cc2)c2cc(OCCCO)ccc2N1C(=O)c1ccc2ccccc2c1` (stereo partly drawn), 0.804; in that of `CN(C)CCCCCCNC(=O)[C@@H]1C[C@@H]2C(=O)N[C@@H](CCCC[N+](C)(C)C)C(=O)N2[C@@H]1c1ccc(O)cc1`, 1.66. The same measure, in the same setting: with `CC(C)CNC(=O)[C@@]1(Cc2ccccc2I)c2ccccc2C(=O)N(Cc2ccccc2C(F)(F)F)[C@H]1c1ccc(CO)cc1` the figure was -0.197; with `C=CC[C@]1(C(N)=O)N=C(c2ccc(OCCCO)cc2)O[C@H]1c1ccccc1`, -0.406. The compound `COCCCNC(=O)[C@@]1(Sc2ccc(C)cc2)CC(=O)N(Cc2ccccc2Cl)[C@@H]1c1ccc(CO)cc1` yielded a composite z-score of 2.02. On to `CCCC=C(CCC)[C@@H](NC(=O)OCC(C)C)c1ccccc1`, for which the composite z-score was 0.661.

Regarding `OCC1C=C(/C=C/c2ccccc2)CN1Cc1ccccc1Br` (stereo not drawn), the composite z-score came to 1.39. Take `CN1C(=O)C2C=CC(C(O)C=Cc3ccc([N+](=O)[O-])cc3)N(Nc3ccccc3)C2C1=O` (stereo not drawn): the composite z-score worked out at 0.428. `COC(=O)[C@@]1(Cc2ccccc2)[C@H]2c3cc(C(=O)N4CCCC4)n(Cc4ccc(O)c(OC)c4)c3C[C@H]2CN1C(=O)c1ccccc1` displayed a composite z-score of -1.39. Same read-out and setting: with `CN(C)CCCCCCNC(=O)[C@@H]1C[C@@H]2C(=O)N3CCC[C@H]3C(=O)N2[C@@H]1c1ccc(O)cc1` the figure was 2.17; with `C[N+](C)(C)CCCC[C@@H]1NC(=O)[C@H]2C[C@@H](C(=O)NCCCCCCNC(=O)CS)[C@@H](c3ccc(O)cc3)N2C1=O`, 0.801; with `COC(=O)C(CC#Cc1ccc2c(c1)[C@]1(C(=O)N2)[C@H](c2ccccc2OCCO)N2[C@H](c3ccccc3)[C@H](c3ccccc3)OC(=O)[C@H]2[C@@H]1C(=O)O)C(=O)OC`, 0.279.

As to `NCCCCCNC(=O)[C@H]1C[C@H]2C(=O)N3CCC[C@H]3C(=O)N2[C@H]1c1ccc(O)cc1`, the composite z-score was 1.65. On to `C=CCC(OC(C)=O)[C@@H]1[C@@H](N(Cc2ccc(-c3ccccc3)cc2)C(=O)Cc2ccc(F)cc2)c2cc(OCCCO)ccc2N1C(=O)c1ccc2ccccc2c1` (stereo partly drawn), for which the composite z-score came to 0.627.

For the compound `CCOc1ccc(N2C(=O)CSC2c2cccc([N+](=O)[O-])c2)cc1` (stereo not drawn), the composite z-score was found to be 0.0304. On to `C=C(CCCC)/C(=C/C[C@H](OC(C)=O)c1ccccc1OCCO)c1cnc2ccccc2c1`, for which the composite z-score amounted to 1.49. The compound `C=CC[C@]1(C(N)=O)COC(c2ccc(OCCCO)cc2)=N1` yielded a composite z-score of 0.395. Turning to `COCCOC(=O)N1C(=O)[C@@]2(c3cc(C#CC4=CCCCC4)ccc31)[C@H](C(N)=O)[C@H]1C(=O)O[C@H](c3ccccc3)[C@H](c3ccccc3)N1[C@@H]2c1ccc(O)cc1`, the composite z-score was 1.08.

For `O=C1O[C@@H](c2ccccc2)[C@@H](c2ccccc2)N2[C@@H](c3ccc(OCCO)cc3)[C@]3(C(=O)Nc4ccc(C#CC5=CCCCC5)cc43)[C@@H](C(=O)N3CCCCCCC3)[C@H]12`, the composite z-score turned out to be 1.37. The same measure, in the same setting: in the case of `COc1ccc([Si](C)(C)[C@@H]2[C@@H](CCn3cc([C@H](O)c4ccccc4)nn3)O[C@]3(C(=O)N(Cc4cccc(N5CCC5=O)c4)c4ccccc43)[C@H]2C)cc1` it was 0.71.

These data come from PubChem BioAssay.
